These results are taken from article PMC12820563, “FoxP3 forms a head-to-head dimer in vivo and stabilizes its multimerization on adjacent microsatellites”.

Whole data set: some 16,000 sequences, median “rpm ratio (pull-down/input)” near 0.5, cut for the highest 2% near 5.5. The full list was thinned out, with the highest values kept by preference.

The experiment deals with T1, MBP-FoxP3dN (Mus musculus, UniProt Q99JB6 188-423).
T1 sequence: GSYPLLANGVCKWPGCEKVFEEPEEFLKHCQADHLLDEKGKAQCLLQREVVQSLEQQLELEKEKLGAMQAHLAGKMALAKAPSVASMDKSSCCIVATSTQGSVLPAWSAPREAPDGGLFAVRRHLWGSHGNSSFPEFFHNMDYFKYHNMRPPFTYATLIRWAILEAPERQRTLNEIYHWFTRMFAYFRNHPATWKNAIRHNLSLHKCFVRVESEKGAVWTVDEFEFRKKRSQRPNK
Description: PD-seq (MBP pull-down with sequencing); 20 mM Tris-HCl pH 7.5, 100 mM NaCl, 1.5 mM MgCl2, 0.4 uM protein, 0.1 uM dsDNA library, 30 min, room temperature, amylose pull-down; high values mean tight binding. Conditions: protein: recombinant; tags: His6-MBP; chain copies: 2; dsDNA, one strand shown. The gist of the method: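 Binding is the reads-per-million enrichment of pull-down relative to input, pooled across replicates. For this, 0.4 µM His6-MBP-tagged mouse FoxP3 or FoxP1 fragment lacking the N-terminus, made in E. coli, was incubated with 0.1 µM Klenow-filled double-stranded degenerate DNA library for 30 min at room temperature in Tris pH 7.5 buffer with NaCl and MgCl2. Complexes bound to amylose resin were washed three times before proteinase K released the DNA for PCR barcoding and Illumina sequencing.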
For the sequence “GATGATTGTTCTCCCAGCTGATGAATTAGGAGGGTCGAGTAAACAAATTTTCCTAATCTTTCTGTTCAAGCGCCATCTAC”, the binding signal was 0.318 RPM ratio (pull-down/input).
Take “GATGATTGTTCTCCCAGCTGATGAATTTCCTGCATCGAGTAAACAAATTTTCCTAATCTTTCTGTTCAAGCGCCATCTAC”: the binding signal is 0.719 RPM ratio (pull-down/input).
As to “GATGATTGTTCTCCCAGCTGATGAATTTCCCGCATCGAGTAAACAAATTTTCCTAATCTTTCTGTTCAAGCGCCATCTAC”, the binding signal is 0.913 RPM ratio (pull-down/input).
In the case of “GATGATTGTTCTCCCAGCTGATGAATTACGCGCCTCGAGTAAACAAATTTTCCTAATCTTTCTGTTCAAGCGCCATCTAC”, the binding signal is 1.67 RPM ratio (pull-down/input).
As for “GATGATTGTTCTCCCAGCTGATGAATTGTTTTCGTCGAGTAAACAAATTTTCCTAATCTTTCTGTTCAAGCGCCATCTAC”, the binding signal is 3.95 RPM ratio (pull-down/input).
In the case of “GATGATTGTTCTCCCAGCTGATGAATTGCATCTTTCGAGTAAACAAATTTTCCTAATCTTTCTGTTCAAGCGCCATCTAC”, the binding signal was 5.4 RPM ratio (pull-down/input).
For “GATGATTGTTCTCCCAGCTGATGAATTAAGTGAATCGAGTAAACAAATTTTCCTAATCTTTCTGTTCAAGCGCCATCTAC”, the binding signal is 0.328 RPM ratio (pull-down/input).
In the case of “GATGATTGTTCTCCCAGCTGATGAATTTGTTATGTCGAGTAAACAAATTTTCCTAATCTTTCTGTTCAAGCGCCATCTAC”, the binding signal is 6.84 RPM ratio (pull-down/input).
Consider “GATGATTGTTCTCCCAGCTGATGAATTCGAGTTTTCGAGTAAACAAATTTTCCTAATCTTTCTGTTCAAGCGCCATCTAC”, for which the binding signal was 0.651 RPM ratio (pull-down/input).
With “GATGATTGTTCTCCCAGCTGATGAATTTATTGTTTCGAGTAAACAAATTTTCCTAATCTTTCTGTTCAAGCGCCATCTAC”, the binding signal is 6.4 RPM ratio (pull-down/input).
“GATGATTGTTCTCCCAGCTGATGAATTCTTTACGTCGAGTAAACAAATTTTCCTAATCTTTCTGTTCAAGCGCCATCTAC”: the binding signal is 0.372 RPM ratio (pull-down/input).
For “GATGATTGTTCTCCCAGCTGATGAATTTCTCGTCTCGAGTAAACAAATTTTCCTAATCTTTCTGTTCAAGCGCCATCTAC”, the binding signal is 0.277 RPM ratio (pull-down/input).
Consider “GATGATTGTTCTCCCAGCTGATGAATTTCACGGCTCGAGTAAACAAATTTTCCTAATCTTTCTGTTCAAGCGCCATCTAC”, for which the binding signal was 0.24 RPM ratio (pull-down/input).
For the sequence “GATGATTGTTCTCCCAGCTGATGAATTTAGATTCTCGAGTAAACAAATTTTCCTAATCTTTCTGTTCAAGCGCCATCTAC”, the binding signal was 0.815 RPM ratio (pull-down/input).
For “GATGATTGTTCTCCCAGCTGATGAATTTTGATATTCGAGTAAACAAATTTTCCTAATCTTTCTGTTCAAGCGCCATCTAC”, the binding signal was 3.34 RPM ratio (pull-down/input).
As for “GATGATTGTTCTCCCAGCTGATGAATTGTAACCGTCGAGTAAACAAATTTTCCTAATCTTTCTGTTCAAGCGCCATCTAC”, the binding signal is 0.518 RPM ratio (pull-down/input).
Consider “GATGATTGTTCTCCCAGCTGATGAATTACGAGGTTCGAGTAAACAAATTTTCCTAATCTTTCTGTTCAAGCGCCATCTAC”, for which the binding signal was 0.392 RPM ratio (pull-down/input).
The result for “GATGATTGTTCTCCCAGCTGATGAATTACAACCGTCGAGTAAACAAATTTTCCTAATCTTTCTGTTCAAGCGCCATCTAC” reads 0.497 RPM ratio (pull-down/input); that for “GATGATTGTTCTCCCAGCTGATGAATTCCGCATTTCGAGTAAACAAATTTTCCTAATCTTTCTGTTCAAGCGCCATCTAC”, 6.33 RPM ratio (pull-down/input); that for “GATGATTGTTCTCCCAGCTGATGAATTGAGGACGTCGAGTAAACAAATTTTCCTAATCTTTCTGTTCAAGCGCCATCTAC”, 0.248 RPM ratio (pull-down/input).
For the sequence “GATGATTGTTCTCCCAGCTGATGAATTTGTGCGTTCGAGTAAACAAATTTTCCTAATCTTTCTGTTCAAGCGCCATCTAC”, the binding signal was 3.7 RPM ratio (pull-down/input).
For the sequence “GATGATTGTTCTCCCAGCTGATGAATTGCGGTATTCGAGTAAACAAATTTTCCTAATCTTTCTGTTCAAGCGCCATCTAC”, the binding signal was 1.67 RPM ratio (pull-down/input).
As to “GATGATTGTTCTCCCAGCTGATGAATTCCTATTGTCGAGTAAACAAATTTTCCTAATCTTTCTGTTCAAGCGCCATCTAC”, the binding signal was 0.764 RPM ratio (pull-down/input).
Turning to “GATGATTGTTCTCCCAGCTGATGAATTTAGTTAGTCGAGTAAACAAATTTTCCTAATCTTTCTGTTCAAGCGCCATCTAC”, the binding signal was 2.54 RPM ratio (pull-down/input).
Consider “GATGATTGTTCTCCCAGCTGATGAATTCTTTGCTTCGAGTAAACAAATTTTCCTAATCTTTCTGTTCAAGCGCCATCTAC”, for which the binding signal is 0.407 RPM ratio (pull-down/input).
Consider “GATGATTGTTCTCCCAGCTGATGAATTGCTGCTCTCGAGTAAACAAATTTTCCTAATCTTTCTGTTCAAGCGCCATCTAC”, for which the binding signal is 0.662 RPM ratio (pull-down/input).
As for “GATGATTGTTCTCCCAGCTGATGAATTGTCTTACTCGAGTAAACAAATTTTCCTAATCTTTCTGTTCAAGCGCCATCTAC”, the binding signal is 0.469 RPM ratio (pull-down/input).
Take “GATGATTGTTCTCCCAGCTGATGAATTAATGAGATCGAGTAAACAAATTTTCCTAATCTTTCTGTTCAAGCGCCATCTAC”: the binding signal is 0.246 RPM ratio (pull-down/input).
The result for “GATGATTGTTCTCCCAGCTGATGAATTCGTTTGTTCGAGTAAACAAATTTTCCTAATCTTTCTGTTCAAGCGCCATCTAC” reads 5.83 RPM ratio (pull-down/input).
In the case of “GATGATTGTTCTCCCAGCTGATGAATTTATTTTGTCGAGTAAACAAATTTTCCTAATCTTTCTGTTCAAGCGCCATCTAC”, the binding signal is 5.94 RPM ratio (pull-down/input).
The figure for “GATGATTGTTCTCCCAGCTGATGAATTTATCGAATCGAGTAAACAAATTTTCCTAATCTTTCTGTTCAAGCGCCATCTAC” is 0.374 RPM ratio (pull-down/input).
